# From article PMC7862700, “An all-to-all approach to the identification of sequence-specific readers for epigenetic DNA modifications on cytosine”
# Legend:
# Assay in all cases: DAPPL (digital affinity profiling via proximity ligation, sequencing); 10 mM Tris-HCl pH 7.5, 50 mM NaCl, 1 mM DTT, 4% glycerol, room temperature, 30 min; GST-TFs on glutathione beads, 16-mer random dsDNA library, 0.1% formaldehyde crosslink after washing; high values mean tight binding
# [1] = biological target: T1, FLI1 (Homo sapiens, UniProt Q01543 1-452); conditions: protein: recombinant; tags: N-terminal GST; dsDNA, one strand shown
# T1 sequence: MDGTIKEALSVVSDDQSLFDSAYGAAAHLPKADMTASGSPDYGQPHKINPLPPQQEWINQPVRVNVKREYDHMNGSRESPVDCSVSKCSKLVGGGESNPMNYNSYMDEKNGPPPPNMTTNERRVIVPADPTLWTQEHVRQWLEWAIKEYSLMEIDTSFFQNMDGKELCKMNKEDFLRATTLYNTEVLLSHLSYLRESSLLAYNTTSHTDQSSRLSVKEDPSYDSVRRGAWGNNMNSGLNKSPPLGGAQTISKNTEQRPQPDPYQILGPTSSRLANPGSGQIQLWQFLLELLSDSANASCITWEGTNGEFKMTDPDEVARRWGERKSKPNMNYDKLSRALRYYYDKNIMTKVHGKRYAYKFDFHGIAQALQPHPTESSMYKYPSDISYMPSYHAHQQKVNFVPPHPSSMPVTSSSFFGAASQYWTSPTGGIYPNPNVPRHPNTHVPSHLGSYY
# Summary of the method: (§1)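 Beads coated with glutathione captured GST-fused human transcription factors that had been expressed in yeast, and the factors were then given DNA barcodes and pooled with a tag-only sample. The pools were incubated with 200 nmole of a random double-stranded 16-mer DNA library in Tris/NaCl/DTT/glycerol buffer for 30 min at room temperature, washed, crosslinked with 0.1% formaldehyde and proximity-ligated with BsaI/T4 ligase at 37 °C for 1 h. PCR amplification and Illumina NextSeq500 sequencing came last. Binding signal is each hexamer's read frequency for a factor divided by its frequency for the tag-only sample.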
# [2] = biological target: T2, ELK1 (Homo sapiens, UniProt P19419 1-428); conditions: protein: recombinant; tags: N-terminal GST; dsDNA, one strand shown
# T2 sequence: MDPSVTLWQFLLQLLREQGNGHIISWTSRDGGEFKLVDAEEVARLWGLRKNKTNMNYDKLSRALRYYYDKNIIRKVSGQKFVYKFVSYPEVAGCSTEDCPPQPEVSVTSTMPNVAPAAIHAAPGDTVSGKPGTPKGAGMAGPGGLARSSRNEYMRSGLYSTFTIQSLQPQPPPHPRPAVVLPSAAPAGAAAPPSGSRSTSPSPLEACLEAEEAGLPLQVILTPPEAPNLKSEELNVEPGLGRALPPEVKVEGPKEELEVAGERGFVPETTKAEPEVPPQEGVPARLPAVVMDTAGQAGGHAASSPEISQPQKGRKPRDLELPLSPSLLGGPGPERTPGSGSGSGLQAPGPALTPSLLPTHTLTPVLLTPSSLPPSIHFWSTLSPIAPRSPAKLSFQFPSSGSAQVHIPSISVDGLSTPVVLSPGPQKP
# Summary of the method: as §1
# [3] = biological target: T3, GABPA (Homo sapiens, UniProt Q06546 1-454); conditions: protein: recombinant; tags: N-terminal GST; dsDNA, one strand shown
# T3 sequence: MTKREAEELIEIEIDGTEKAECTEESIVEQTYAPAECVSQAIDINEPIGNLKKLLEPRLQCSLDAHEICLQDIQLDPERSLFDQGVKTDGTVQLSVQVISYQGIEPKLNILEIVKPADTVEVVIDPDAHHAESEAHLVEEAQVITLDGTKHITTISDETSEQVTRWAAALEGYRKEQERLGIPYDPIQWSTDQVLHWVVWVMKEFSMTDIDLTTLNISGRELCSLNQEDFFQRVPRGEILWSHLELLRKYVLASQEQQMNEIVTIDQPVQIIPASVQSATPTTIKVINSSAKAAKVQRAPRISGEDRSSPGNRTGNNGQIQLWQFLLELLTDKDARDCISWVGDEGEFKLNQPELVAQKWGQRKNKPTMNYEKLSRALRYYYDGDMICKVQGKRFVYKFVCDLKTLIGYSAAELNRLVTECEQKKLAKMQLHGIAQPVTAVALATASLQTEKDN
# Summary of the method: as §1
# [4] = biological target: T4, ERG (Homo sapiens, UniProt P11308 1-479); conditions: protein: recombinant; tags: N-terminal GST; dsDNA, one strand shown
# T4 sequence: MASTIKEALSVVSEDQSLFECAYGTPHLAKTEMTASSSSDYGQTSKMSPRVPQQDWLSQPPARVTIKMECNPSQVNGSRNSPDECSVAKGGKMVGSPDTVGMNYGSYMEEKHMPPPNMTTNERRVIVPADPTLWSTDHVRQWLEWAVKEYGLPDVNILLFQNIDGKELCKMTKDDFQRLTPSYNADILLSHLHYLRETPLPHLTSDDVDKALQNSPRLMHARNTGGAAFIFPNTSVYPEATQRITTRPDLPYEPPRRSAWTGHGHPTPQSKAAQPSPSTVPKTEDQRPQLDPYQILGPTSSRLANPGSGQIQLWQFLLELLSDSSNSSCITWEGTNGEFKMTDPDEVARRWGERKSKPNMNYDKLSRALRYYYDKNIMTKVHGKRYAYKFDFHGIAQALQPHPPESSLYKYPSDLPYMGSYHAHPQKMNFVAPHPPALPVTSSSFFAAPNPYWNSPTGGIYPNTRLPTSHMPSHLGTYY
# Summary of the method: as §1
# [5] = biological target: ELF1 (Homo sapiens, UniProt P32519 1-619); conditions: protein: recombinant; tags: N-terminal GST; dsDNA, one strand shown
# Summary of the method: as §1
# [6] = biological target: T5, EHF (Homo sapiens, UniProt Q9NZC4 1-300); conditions: protein: recombinant; tags: N-terminal GST; dsDNA, one strand shown
# T5 sequence: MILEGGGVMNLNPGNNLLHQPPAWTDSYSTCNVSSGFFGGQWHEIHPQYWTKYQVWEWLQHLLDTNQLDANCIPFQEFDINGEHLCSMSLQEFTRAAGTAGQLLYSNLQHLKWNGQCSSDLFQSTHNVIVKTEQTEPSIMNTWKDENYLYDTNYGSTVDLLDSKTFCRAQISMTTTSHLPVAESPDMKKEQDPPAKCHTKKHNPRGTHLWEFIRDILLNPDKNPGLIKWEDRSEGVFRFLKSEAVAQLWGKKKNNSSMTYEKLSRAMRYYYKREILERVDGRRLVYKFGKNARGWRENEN
# Summary of the method: as §1
# [7] = biological target: SPI1 (Homo sapiens, UniProt P17947 1-270); conditions: protein: recombinant; tags: N-terminal GST; dsDNA, one strand shown
# Summary of the method: as §1
# [8] = biological target: SPIB (Homo sapiens, UniProt Q01892 1-262); conditions: protein: recombinant; tags: N-terminal GST; dsDNA, one strand shown
# Summary of the method: as §1
# [9] = biological target: T6, ELK3 (Homo sapiens, UniProt P41970 1-407); conditions: protein: recombinant; tags: N-terminal GST; dsDNA, one strand shown
# T6 sequence: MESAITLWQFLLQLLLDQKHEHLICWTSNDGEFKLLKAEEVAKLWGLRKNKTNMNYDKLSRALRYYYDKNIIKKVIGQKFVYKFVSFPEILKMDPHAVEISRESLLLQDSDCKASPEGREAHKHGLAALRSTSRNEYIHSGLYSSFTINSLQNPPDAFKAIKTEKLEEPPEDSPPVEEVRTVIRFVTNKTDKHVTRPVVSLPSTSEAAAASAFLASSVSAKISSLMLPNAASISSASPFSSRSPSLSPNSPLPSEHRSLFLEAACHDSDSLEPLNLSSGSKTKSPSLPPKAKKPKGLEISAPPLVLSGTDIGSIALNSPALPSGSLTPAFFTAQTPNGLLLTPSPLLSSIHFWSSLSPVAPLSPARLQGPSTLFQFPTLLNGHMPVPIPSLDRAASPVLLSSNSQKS
# Summary of the method: as §1
# [10] = biological target: T7, FEV (Homo sapiens, UniProt Q99581 1-238); conditions: protein: recombinant; tags: N-terminal GST; dsDNA, one strand shown
# T7 sequence: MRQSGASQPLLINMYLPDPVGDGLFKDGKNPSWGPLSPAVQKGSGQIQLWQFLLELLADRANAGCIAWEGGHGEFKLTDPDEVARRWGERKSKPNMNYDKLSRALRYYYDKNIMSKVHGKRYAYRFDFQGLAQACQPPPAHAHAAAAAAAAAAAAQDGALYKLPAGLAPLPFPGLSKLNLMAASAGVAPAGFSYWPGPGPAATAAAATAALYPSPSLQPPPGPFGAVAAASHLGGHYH
# Summary of the method: as §1
# [11] = biological target: ETV5 (Homo sapiens, UniProt P41161 1-510); conditions: protein: recombinant; tags: N-terminal GST; dsDNA, one strand shown
# Summary of the method: as §1
# [12] = biological target: HSF1 (Homo sapiens, UniProt Q00613 1-529); conditions: protein: recombinant; tags: N-terminal GST; chain copies: 3; dsDNA, one strand shown
# Summary of the method: as §1
# [13] = biological target: T8, SPIC (Homo sapiens, UniProt Q8N5J4 1-248); conditions: protein: recombinant; tags: N-terminal GST; dsDNA, one strand shown
# T8 sequence: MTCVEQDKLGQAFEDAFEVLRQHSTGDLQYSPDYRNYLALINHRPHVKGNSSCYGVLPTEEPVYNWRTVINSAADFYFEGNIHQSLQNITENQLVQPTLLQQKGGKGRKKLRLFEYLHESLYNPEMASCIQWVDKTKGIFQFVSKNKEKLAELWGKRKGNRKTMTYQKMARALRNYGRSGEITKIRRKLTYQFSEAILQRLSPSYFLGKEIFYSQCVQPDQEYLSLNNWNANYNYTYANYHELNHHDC
# Summary of the method: as §1
# [14] = biological target: ELF4 (Homo sapiens, UniProt Q99607 1-663); conditions: protein: recombinant; tags: N-terminal GST; dsDNA, one strand shown
# Summary of the method: as §1
# [15] = biological target: T9, ELK4 (Homo sapiens, UniProt P28324-2 1-405); conditions: protein: recombinant; tags: N-terminal GST; dsDNA, one strand shown
# T9 sequence: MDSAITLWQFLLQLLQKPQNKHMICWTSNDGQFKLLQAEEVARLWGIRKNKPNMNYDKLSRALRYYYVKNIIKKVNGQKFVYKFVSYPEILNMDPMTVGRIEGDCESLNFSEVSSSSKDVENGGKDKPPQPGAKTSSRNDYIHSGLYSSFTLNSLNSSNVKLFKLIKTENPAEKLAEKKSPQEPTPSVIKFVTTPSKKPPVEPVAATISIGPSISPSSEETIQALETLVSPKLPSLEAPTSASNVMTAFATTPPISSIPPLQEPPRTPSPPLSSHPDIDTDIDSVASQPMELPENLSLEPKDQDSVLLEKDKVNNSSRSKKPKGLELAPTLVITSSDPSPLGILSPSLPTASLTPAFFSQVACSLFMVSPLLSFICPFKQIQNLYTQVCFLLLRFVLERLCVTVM
# Summary of the method: as §1
# [16] = biological target: T10, ETV2 (Homo sapiens, UniProt O00321 1-342); conditions: protein: recombinant; tags: N-terminal GST; dsDNA, one strand shown
# T10 sequence: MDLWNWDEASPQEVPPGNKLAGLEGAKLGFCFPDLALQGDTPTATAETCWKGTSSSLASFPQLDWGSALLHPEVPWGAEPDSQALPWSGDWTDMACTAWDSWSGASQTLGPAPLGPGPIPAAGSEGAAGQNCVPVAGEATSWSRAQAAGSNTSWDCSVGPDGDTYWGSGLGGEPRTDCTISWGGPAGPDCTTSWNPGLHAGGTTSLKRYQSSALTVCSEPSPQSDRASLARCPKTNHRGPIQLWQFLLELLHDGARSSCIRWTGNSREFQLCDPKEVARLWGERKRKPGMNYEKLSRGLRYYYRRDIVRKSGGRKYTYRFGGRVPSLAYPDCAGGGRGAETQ
# Summary of the method: as §1
# [17] = biological target: T11, ELF3 (Homo sapiens, UniProt P78545 1-371); conditions: protein: recombinant; tags: N-terminal GST; dsDNA, one strand shown
# T11 sequence: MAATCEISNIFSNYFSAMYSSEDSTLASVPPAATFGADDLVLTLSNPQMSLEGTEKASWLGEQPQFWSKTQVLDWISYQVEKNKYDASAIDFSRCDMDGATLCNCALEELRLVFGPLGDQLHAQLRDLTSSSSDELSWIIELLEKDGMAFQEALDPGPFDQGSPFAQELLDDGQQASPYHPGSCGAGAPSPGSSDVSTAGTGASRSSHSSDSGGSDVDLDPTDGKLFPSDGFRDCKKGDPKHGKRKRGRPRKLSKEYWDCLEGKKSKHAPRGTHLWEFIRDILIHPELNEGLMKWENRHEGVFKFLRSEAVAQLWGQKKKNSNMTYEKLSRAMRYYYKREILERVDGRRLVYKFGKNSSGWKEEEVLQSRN
# Summary of the method: as §1
# [18] = biological target: CRX (Homo sapiens, UniProt O43186 1-299); conditions: protein: recombinant; tags: N-terminal GST; dsDNA, one strand shown
# Summary of the method: as §1
# [19] = biological target: ETV1 (Homo sapiens, UniProt P50549 1-477); conditions: protein: recombinant; tags: N-terminal GST; dsDNA, one strand shown
# Summary of the method: as §1
# ETV1, sequence (P50549 whole entry): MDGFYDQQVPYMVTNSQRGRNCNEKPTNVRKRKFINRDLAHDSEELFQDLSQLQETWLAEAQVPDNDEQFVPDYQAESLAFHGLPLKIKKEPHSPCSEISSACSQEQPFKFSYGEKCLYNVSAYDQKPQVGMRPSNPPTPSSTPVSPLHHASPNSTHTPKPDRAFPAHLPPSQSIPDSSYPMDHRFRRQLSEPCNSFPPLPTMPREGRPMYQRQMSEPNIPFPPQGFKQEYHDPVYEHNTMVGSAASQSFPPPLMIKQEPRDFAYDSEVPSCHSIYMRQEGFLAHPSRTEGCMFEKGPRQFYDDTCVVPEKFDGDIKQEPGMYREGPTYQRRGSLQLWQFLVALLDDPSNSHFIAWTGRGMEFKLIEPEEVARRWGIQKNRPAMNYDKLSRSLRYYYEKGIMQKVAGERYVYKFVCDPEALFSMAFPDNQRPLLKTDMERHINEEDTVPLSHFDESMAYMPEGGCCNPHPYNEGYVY
# ETV5, sequence (P41161 whole entry): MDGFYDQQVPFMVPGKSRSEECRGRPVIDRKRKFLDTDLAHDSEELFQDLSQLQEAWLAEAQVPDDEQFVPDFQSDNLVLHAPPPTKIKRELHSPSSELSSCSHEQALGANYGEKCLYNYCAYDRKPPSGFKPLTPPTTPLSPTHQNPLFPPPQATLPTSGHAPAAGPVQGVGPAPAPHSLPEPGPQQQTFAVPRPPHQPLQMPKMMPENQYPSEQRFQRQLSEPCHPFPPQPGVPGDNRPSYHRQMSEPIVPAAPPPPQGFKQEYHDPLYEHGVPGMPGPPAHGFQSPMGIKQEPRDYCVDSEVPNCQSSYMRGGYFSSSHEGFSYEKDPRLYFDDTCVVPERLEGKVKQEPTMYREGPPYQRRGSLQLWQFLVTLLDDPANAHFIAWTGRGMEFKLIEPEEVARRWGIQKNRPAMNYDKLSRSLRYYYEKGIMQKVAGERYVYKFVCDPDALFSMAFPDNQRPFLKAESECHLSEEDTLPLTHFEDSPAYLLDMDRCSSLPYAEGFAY
# SPIB, sequence (Q01892 whole entry): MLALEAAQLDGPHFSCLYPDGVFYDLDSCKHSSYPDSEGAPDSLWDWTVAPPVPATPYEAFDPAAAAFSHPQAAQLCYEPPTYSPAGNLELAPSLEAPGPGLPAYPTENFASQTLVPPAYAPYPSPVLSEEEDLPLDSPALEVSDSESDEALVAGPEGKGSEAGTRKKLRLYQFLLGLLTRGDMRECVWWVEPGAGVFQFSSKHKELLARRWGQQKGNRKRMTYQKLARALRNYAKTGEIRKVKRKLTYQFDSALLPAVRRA
# ELF1, sequence (P32519 whole entry): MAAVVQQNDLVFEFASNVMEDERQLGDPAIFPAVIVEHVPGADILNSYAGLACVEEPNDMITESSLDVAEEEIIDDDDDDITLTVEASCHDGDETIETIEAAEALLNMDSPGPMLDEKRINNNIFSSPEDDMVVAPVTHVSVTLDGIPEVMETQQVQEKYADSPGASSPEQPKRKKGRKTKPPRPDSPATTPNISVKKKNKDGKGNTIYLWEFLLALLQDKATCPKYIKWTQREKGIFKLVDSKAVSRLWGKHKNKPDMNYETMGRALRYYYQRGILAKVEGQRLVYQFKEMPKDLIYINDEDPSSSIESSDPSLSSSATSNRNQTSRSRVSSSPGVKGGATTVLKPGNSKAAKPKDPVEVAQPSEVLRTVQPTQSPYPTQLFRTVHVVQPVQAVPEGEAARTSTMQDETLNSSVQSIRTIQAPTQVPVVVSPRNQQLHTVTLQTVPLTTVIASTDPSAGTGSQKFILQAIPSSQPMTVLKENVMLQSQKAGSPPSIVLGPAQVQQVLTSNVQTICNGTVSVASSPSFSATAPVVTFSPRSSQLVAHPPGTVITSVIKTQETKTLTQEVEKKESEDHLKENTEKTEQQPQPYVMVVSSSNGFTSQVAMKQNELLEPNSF
# CRX, sequence (O43186 whole entry): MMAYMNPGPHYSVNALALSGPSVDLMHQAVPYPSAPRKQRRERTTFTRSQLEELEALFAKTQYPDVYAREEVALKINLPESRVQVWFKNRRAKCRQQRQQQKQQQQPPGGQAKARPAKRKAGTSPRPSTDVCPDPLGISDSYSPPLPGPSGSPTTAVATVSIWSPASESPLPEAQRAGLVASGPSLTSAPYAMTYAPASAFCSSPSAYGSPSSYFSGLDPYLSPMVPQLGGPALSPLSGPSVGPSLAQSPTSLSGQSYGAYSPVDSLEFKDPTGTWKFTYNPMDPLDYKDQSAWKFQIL
# ELF4, sequence (Q99607 whole entry): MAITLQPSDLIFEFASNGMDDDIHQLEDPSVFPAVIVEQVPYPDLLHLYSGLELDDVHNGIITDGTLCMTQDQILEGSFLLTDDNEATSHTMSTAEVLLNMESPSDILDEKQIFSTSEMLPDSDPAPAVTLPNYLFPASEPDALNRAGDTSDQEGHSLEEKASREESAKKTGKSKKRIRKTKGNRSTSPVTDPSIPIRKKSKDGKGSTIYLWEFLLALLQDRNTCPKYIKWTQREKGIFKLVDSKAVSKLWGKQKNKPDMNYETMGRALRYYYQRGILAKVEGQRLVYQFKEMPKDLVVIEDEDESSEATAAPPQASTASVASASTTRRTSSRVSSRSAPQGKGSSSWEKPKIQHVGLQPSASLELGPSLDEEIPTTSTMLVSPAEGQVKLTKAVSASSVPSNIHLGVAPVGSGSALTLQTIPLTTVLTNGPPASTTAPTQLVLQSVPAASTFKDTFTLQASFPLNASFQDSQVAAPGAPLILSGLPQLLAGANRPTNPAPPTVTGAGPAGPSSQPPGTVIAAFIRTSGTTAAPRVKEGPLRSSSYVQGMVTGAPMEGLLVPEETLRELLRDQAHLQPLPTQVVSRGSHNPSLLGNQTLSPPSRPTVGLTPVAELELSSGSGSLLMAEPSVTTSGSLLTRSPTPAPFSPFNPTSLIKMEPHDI
# HSF1, sequence (Q00613 whole entry): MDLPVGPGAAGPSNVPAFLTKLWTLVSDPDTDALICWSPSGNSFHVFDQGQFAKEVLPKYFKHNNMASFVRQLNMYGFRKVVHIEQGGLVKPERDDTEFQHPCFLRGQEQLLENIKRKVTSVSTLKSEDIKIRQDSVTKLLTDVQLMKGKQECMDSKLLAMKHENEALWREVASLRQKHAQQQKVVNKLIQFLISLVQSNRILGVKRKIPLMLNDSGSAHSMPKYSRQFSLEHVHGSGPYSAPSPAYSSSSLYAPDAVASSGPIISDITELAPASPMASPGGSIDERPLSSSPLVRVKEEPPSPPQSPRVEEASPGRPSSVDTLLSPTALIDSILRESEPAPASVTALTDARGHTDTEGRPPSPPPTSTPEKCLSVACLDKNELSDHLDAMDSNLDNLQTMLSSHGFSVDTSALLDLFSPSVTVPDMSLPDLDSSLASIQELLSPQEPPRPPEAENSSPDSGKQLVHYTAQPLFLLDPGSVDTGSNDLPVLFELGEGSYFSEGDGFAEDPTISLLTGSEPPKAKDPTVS
sequence,measurement,setting,value
AATCAA,binding signal,[1],"1.1 fold enrichment (6-mer frequency, TF over GST control)"
same,binding signal,[2],"1.18 fold enrichment (6-mer frequency, TF over GST control)"
same,binding signal,[3],"1.15 fold enrichment (6-mer frequency, TF over GST control)"
same,binding signal,[4],"1.21 fold enrichment (6-mer frequency, TF over GST control)"
same,binding signal,[5],"1.17 fold enrichment (6-mer frequency, TF over GST control)"
same,binding signal,[6],"1.12 fold enrichment (6-mer frequency, TF over GST control)"
same,binding signal,[7],"1.15 fold enrichment (6-mer frequency, TF over GST control)"
same,binding signal,[8],"1.14 fold enrichment (6-mer frequency, TF over GST control)"
same,binding signal,[9],"1.14 fold enrichment (6-mer frequency, TF over GST control)"
same,binding signal,[10],"1.19 fold enrichment (6-mer frequency, TF over GST control)"
same,binding signal,[11],"1.14 fold enrichment (6-mer frequency, TF over GST control)"
same,binding signal,[12],"1.13 fold enrichment (6-mer frequency, TF over GST control)"
same,binding signal,[13],"1.11 fold enrichment (6-mer frequency, TF over GST control)"
same,binding signal,[14],"1.21 fold enrichment (6-mer frequency, TF over GST control)"
same,binding signal,[15],"1.18 fold enrichment (6-mer frequency, TF over GST control)"
same,binding signal,[16],"1.48 fold enrichment (6-mer frequency, TF over GST control)"
same,binding signal,[17],"1.24 fold enrichment (6-mer frequency, TF over GST control)"
same,binding signal,[18],"1.32 fold enrichment (6-mer frequency, TF over GST control)"
same,binding signal,[19],"1.19 fold enrichment (6-mer frequency, TF over GST control)"
